Rows were chosen to be rich in hits. Some 2.4% of all compounds tested hit in one or more screens of this group.
CHRM1 antagonist – blocks human M1 muscarinic receptor | P11229 | CHO-K1 hM1, Fluo-8 calcium fluorescence, ACh EC80 antagonist | inhibition, % at 3 µM | 1.3% of 360,000 active;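 active means percent inhibition above its own plate's cutoff, namely the mean of that plate's compound wells plus 3 SD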;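 further: peak over basal fluorescence ratio during 140 s after agonist addition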
Target sequence (P11229 whole entry, looked up): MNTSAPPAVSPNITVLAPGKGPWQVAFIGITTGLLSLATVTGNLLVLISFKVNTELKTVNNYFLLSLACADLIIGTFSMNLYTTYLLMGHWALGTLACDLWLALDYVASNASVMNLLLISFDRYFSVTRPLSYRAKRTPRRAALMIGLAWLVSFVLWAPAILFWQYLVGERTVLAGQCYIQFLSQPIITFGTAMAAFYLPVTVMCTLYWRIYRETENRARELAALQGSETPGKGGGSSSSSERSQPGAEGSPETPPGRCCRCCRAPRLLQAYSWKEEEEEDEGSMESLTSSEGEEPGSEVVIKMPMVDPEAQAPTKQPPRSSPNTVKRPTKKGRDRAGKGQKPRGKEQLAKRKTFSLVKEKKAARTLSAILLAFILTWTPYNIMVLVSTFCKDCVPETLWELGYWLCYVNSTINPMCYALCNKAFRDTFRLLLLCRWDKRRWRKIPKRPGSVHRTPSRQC
CHRM1 agonist – human M1 muscarinic receptor agonism; activation, % at 3 µM; P11229; CHO-K1 hM1, Fluo-8 calcium fluorescence, agonist mode; 0% DMSO, 100% acetylcholine EC100; 0.33% of 360,000 active;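 active means activation above the run's mean compound activation plus 3 SD, cut at about 16% in these data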;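 further: peak over basal fluorescence ratio within a 140 s kinetic read after compound addition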
M1 PAM – human CHRM1 positive allosteric modulation. 0.088% of 360,000 active. P11229. CHO-K1 hM1, Fluo-8 calcium fluorescence, ACh EC20; 0% = ACh EC20, 100% = maximal ACh. activation, % at 3 µM; in the data active means activation above about 19%, passing the limit was not always enough
CHO-K1 Ca PAM – M1 PAM counterscreen hit in parental CHO-K1 cells; 0.02% of 360,000 active; ATP EC20, Fluo-8 calcium fluorescence; 0% at ATP EC20, 100% at ATP max; activation, % at 3 µM; AID 602247;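 active means activation above the run cutoff, the mean activation of all test compounds plus 3 SD, cut at about 40% in these data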;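 further: peak over basal fluorescence ratio in a 140 s read after ATP addition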
CHO-K1 Ca ag – nonselective activator or artifact in parental CHO-K1 cells. Fluo-8 calcium fluorescence; scaled to maximal ATP response, vehicle zero. activation, % at 3 µM. 0.48% of 360,000 active; in the data active means activation above about 15%;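 further: untransfected CHO-K1 host cells lacking M1 receptor as counterscreen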
CHO-K1 Ca antag – nonselective inhibitor or artifact in parental CHO-K1 cells; ATP-induced calcium, Fluo-8 fluorescence; inhibition, % at 3 µM; 0.6% of 360,000 active; AID 602250;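 active means inhibition above a per-plate cutoff, the plate's mean sample inhibition plus 3 SD, cut at about 24% in these data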
Of the large screens only hits and unclear results are named; the others gave an inactive call.

Cc1c(Cl)cccc1NC(=O)N1CCN(C(=O)c2ccco2)CC1	none
CCCCN(C)c1c(C)nc2ccc(C(=O)NCCOc3ccc(OC)cc3)cn12	CHRM1 antagonist 39, CHO-K1 Ca antag 30
Cc1ccc(C)c(NC(=O)C2CCN(S(=O)(=O)c3ccc4c(c3)NC(=O)CO4)CC2)c1	CHRM1 antagonist 36
COC(C[C@H](O)[C@@H](C)[C@@H](O)COCc1ccccc1)OC	none
Cc1nn(C(C)C(=O)N2CCCC2)c(=O)c2nn(-c3ccccc3)c(C)c12 (centres undefined)	none
O=c1[nH]cnc2c1C1(CCCC1)Cc1ccccc1-2	CHO-K1 Ca antag 44
CCc1ccc(CN2CCC(n3nccc3NC(=O)c3ccccc3Cl)CC2)cc1	CHRM1 agonist 28
COc1ccccc1CN(C)C[C@H]1OCc2cnnn2CCCC(=O)N([C@H](C)CO)C[C@@H]1C	none
O=C(CC(c1ccccc1)c1cc(Cl)ccc1O)N1CCCC1 (centres undefined)	none
Cc1ccccc1COc1cccn2c(N(C)C(=O)CCC3CCCC3)c(C)nc12	CHRM1 antagonist 38.5
CCCOc1ccc(C(=O)NC(=S)NNC(=O)c2c(-c3ccccc3)noc2C)cc1	CHRM1 antagonist 62.1, CHRM1 agonist 96.9, CHO-K1 Ca ag 32.7
N#Cc1cc(C(=O)c2cc(F)ccc2O)cn(-c2nccs2)c1=O	CHRM1 agonist 54, CHO-K1 Ca ag 55
CCN(CC1CCCO1)C(=O)CCc1nnc(CCc2ccccc2OC)o1 (centres undefined)	none
O=C(NNc1ccccc1Br)C(O)(c1cccc(C(F)(F)F)c1)c1cccc(C(F)(F)F)c1	CHRM1 antagonist 35.9
CC(=O)C1C(c2cccc(F)c2)c2c(n[nH]c2C)CC1(C)O (centres undefined)	none
COc1cccc(-c2ccc(NC(=O)C3CCCN(Cc4cccc(C)n4)C3)cc2)c1 (centres undefined)	CHRM1 antagonist 53
Cc1nc2ccccc2nc1OCC(=O)Nc1cc(C(F)(F)F)ccc1N1CCOCC1	none
COc1cccc(CN2CCN(C(=O)Nc3ccc([N+](=O)[O-])cc3)CC2)c1	CHRM1 antagonist 31
COc1ccc(/C=N/NC(=O)C(=O)/C=C2\NC3(CCCC3)Cc3ccccc32)cc1	M1 PAM 25
O=C(Nc1cc(S(=O)(=O)N2CCOCC2)ccc1N1CCCC1)c1ccc2c(c1)S(=O)(=O)c1ccccc1C2=O	none
Cc1ccc(CN2CCC(c3cc(-c4ccc(Cl)cc4)n[nH]3)CC2)cc1	CHO-K1 Ca ag 16
CCn1cc(Br)c(C(=O)NC(=S)Nc2ccc(C(=O)OC)cc2)n1	none
CN(C)c1ccc(/C=N/NC(=O)C(=O)/C=C2\NC3(CCCC3)Cc3ccccc32)cc1	M1 PAM 26
O=c1oc2ccccc2c(Nc2ccccc2O)c1[N+](=O)[O-]	none
N#C/C(=N\Nc1cccc(C(F)(F)F)c1)C(=O)c1csc(-c2cccnc2)n1	CHO-K1 Ca antag 24
N#Cc1cc(C(=O)c2ccccc2O)cn(-c2nccs2)c1=O	CHRM1 agonist 45, CHO-K1 Ca ag 72, CHO-K1 Ca antag 25
CC(C)[N+](C)(CCOC(=O)C1c2ccccc2Oc2ccccc21)C(C)C	CHRM1 antagonist 97
CC(=O)[C@@]1(O)CC[C@H]2[C@@H]3CCC4=CC(=O)CC[C@]4(C)[C@H]3[C@@H](O)C[C@@]21C	none
CCCCCCNc1c([N+](=O)[O-])c(=O)sc2ccccc12	CHRM1 antagonist 42.1
COc1ccc2ccn(S(=O)(=O)c3ccccc3)c2c1	none
Cc1ccc(C(=O)NCCSc2c(C)[nH]c3ccccc23)cc1[N+](=O)[O-]	none
Cc1ccc(C(C)NC(=S)NCc2ccc(F)cc2)cc1C (centres undefined)	none
CCOC(=O)C1CCCN(C2CC(=O)N(c3ccc(NC(C)=O)cc3)C2=O)C1 (centres undefined)	CHRM1 agonist 36
COCCN(C(=O)c1ccco1)C(C(=O)NC1CCCC1)c1cccs1 (centres undefined)	CHO-K1 Ca antag 25
COc1ccc(NC2=Nc3cccc4cccc2c34)cc1	CHRM1 agonist 19
O=c1cc(O)c(-c2ccc(Cl)cc2)c(Cl)[nH]1	none
Cc1cccc(-c2noc(-c3csc([C@@H]4C[C@H](O)[C@@H](CO)O4)n3)n2)c1	none
CCCCn1c(CCC(=O)O)nc2cc(S(=O)(=O)N(CC)CC)ccc21	none
COc1cccc(NC(=O)CN2C(=O)NC(C)(c3ccc(C)cc3)C2=O)c1 (centres undefined)	none
CCOC(=O)C1CCCN(c2cc(=O)n(C3CCCCC3)c(=O)[nH]2)C1 (centres undefined)	CHRM1 agonist 31
CC(=O)NNC(=O)C(O)(c1ccccc1)c1ccccc1	none
CC(=O)NC1CCCc2c1cnn2-c1ccc(C(C)(C)C)cc1 (centres undefined)	none
Cc1cccc(OCC(O)Cn2c(N3CCCCC3)nc3c2c(=O)n(C)c(=O)n3C)c1 (centres undefined)	none
CC1(C(=O)NCc2cccc(C(F)(F)F)c2)CCN1Cc1ccc2ccccc2c1 (centres undefined)	CHRM1 antagonist 32
O=C1Nc2c(Cl)cc(Cl)cc2C1=O	CHRM1 agonist 16
COc1ccc2oc(=O)c(C(=O)C[n+]3cccc(C)c3)cc2c1	CHRM1 antagonist 31.8
CCN(CC)S(=O)(=O)c1cccc(C(=O)N/N=C/c2ccccc2OCC(=O)O)c1	none
CCN(CC)C1CCN(C(=O)c2ccc(OC3CCN(CCc4ccccc4)CC3)cc2)C1 (centres undefined)	CHRM1 antagonist 62.5
CC(c1nc2ccccc2c(=O)[nH]1)N1CCCN(S(=O)(=O)c2ccc(F)cc2)CC1 (centres undefined)	none
CCN(CC(=O)Nc1ccc(S(=O)(=O)N2CCCC2)cc1)Cc1ccccc1	CHRM1 antagonist 45
O=C(O)c1ccc(CNC(=O)C2CCN(S(=O)(=O)c3cccs3)CC2)cc1	none
O=C(CCN1C(=O)/C(=C\c2ccccc2)SC1=S)N1CCCCC1	CHO-K1 Ca ag 15
O=C(NC(NC(=S)Nc1ccc(Cl)c(Cl)c1)C(Cl)(Cl)Cl)c1ccco1 (centres undefined)	CHO-K1 Ca antag 29
O=C(NC1CCCCC1)C(=S)NCCc1ccccc1	CHO-K1 Ca ag 21.1
CCC1(c2ccc(F)cc2)NC(=O)N(CC(=O)N2c3ccccc3NC(=O)CC2C)C1=O (centres undefined)	none
N#Cc1ccc(NC(=O)Nc2ccc(Cl)cc2)cc1	CHRM1 antagonist 32, CHO-K1 Ca antag 26
C=CCn1c(C)c(C(C)=O)c(N2CCN(c3ccccc3)CC2)nc1=S	CHRM1 antagonist 89
O=C(O)c1ccc(NC(=O)C2(c3ccccc3)CCCC2)cc1	none
CCc1nc(Cl)c(C#N)c2c1CCCC2	none
CCOC(=O)c1c(C)n(C)c2ccc(OC)c([N+](=O)[O-])c12	none
CC1CN(S(=O)(=O)c2ccc(C(=O)N(CCCN(C)C)c3nc4c(Cl)cccc4s3)cc2)CC(C)O1 (centres undefined)	none
Clc1ccc(-c2nsc(N3CCOCC3)n2)c(Cl)c1	none
